An excerpt weighted towards active compounds, which were near 4.1% of everything screened.
hcDAF-12 act – H. contortus DAF-12 nuclear receptor activators, primary screen, cell-based, luminescence, HEK293, lit1-tk-luc reporter | AID 652067, 2013 | 1.4% of 370,000 active | activation, % at 6.8 µM | HEK293 hcDAF-12 lit1-tk-luc reporter; 0% DMSO, 100% Δ7-dafachronic acid;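 active = activation above the mean of all tested compounds plus 3 SD, cut at about 5.5% in these data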;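 note: 100% = response to 3 µM Δ7-dafachronic acid high control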
PolyA inh – polyadenylation inhibitors in yeast reporter cells, primary screen, luminescence, S. cerevisiae; S. cerevisiae SKY197-pL101 polyadenylation reporter, beta-gal luminescence; efflux-impaired pdr1/pdr3 knockout yeast; score 100 = 6 SD above DMSO; activity score, % at 12 µM; 0.02% of 300,000 active; AID 1875, 2009;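 active = lowest replicate activity score at least 50, where 100 means six control SD above control mean; inconclusive = lowest score under 50 but half or more replicates reach 50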;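 note: yeast exposed to compound for 9 h at 30 °C; higher score means more reporter readthrough which indicates perturbed polyadenylation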
DAX1 inh-1 – DAX1 (NR0B1) inhibitors on StAR promoter, primary screen, cell-based, luminescence, SF-1 (NR5A1), full-length DAX-1; HEK293T StAR-luciferase reporter, SF-1/DAX-1 repression relief; inhibition, % at 6.8 µM; 1.1% of 370,000 active;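 active = inhibition above the mean over all tested compounds plus 3 SD, cut at about 3.6% in these data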;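 note: 0% = DAX-1 cells with DMSO and 100% = cells lacking DAX-1 with DMSO; higher inhibition means more luminescence from relief of DAX-1 repression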
hgDAF12 agonist – H. glycines DAF-12 receptor agonists, primary screen, cell-based, luminescence, HEK293, GAL4 fusion, UAS-luciferase | AID 687014, 2013 | HEK293 GAL4-hgDAF12 UAS-luciferase reporter, agonist luminescence; normalized to butyrate control | 1.8% of 370,000 active | activation, % at 6.8 µM | Nuclear hormone receptor DAF-12 (Heterodera glycines), GAL4 fusion;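 active = activation above a cutoff set at the mean of all screened compounds plus 3 SD, cut at about 10% in these data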;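 note: 0% = DMSO wells and 100% = sodium butyrate wells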
DAX1 inh-2 – DAX1 (NR0B1) inhibitors, primary screen, cell-based, HEK293, Gal4-DAX1, luciferase luminescence; 0.99% of 340,000 active; inhibition, % at 6.75 µM; HEK293 Gal4-DAX1 luciferase reporter; AID 504766, 2011; Nuclear receptor subfamily 0 group B member 1 (Homo sapiens), P51843;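 active = inhibition above the mean over all tested compounds plus 3 SD, cut at about 4.2% in these data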;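 note: 0% = DAX1-transfected cells with DMSO and 100% = empty-vector control cells with DMSO; inhibition shows as a rise in luminescence from relieved DAX1 repression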
Target sequence (P51843 207-470 limits assumed): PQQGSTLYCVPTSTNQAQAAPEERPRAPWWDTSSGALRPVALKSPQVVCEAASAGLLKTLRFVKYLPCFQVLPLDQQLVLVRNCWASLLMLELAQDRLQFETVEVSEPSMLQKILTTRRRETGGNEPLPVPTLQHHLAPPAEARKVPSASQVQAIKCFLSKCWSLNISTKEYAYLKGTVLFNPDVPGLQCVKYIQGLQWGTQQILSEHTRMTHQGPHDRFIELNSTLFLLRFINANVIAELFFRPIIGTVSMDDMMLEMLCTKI
ssDAF12 agonist – S. stercoralis DAF-12 nuclear receptor activators, primary screen, cell-based, luminescence, HEK293, GRIP1 co-expression, lit1-tk-luc; Nuclear hormone receptor DAF-12 (Strongyloides stercoralis); HEK293 ssDAF-12/GRIP1 lit1-tk-luc reporter; % of 3 µM dafachronic acid response; activation, % at 6.8 µM; 1% of 370,000 active;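 active = activation above the mean over all tested compounds plus 3 SD, cut at about 0.9% in these data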;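 note: 0% = DMSO-only wells and 100% = 3 µM delta7-dafachronic acid wells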
Numbers without * were called inactive; ? = inconclusive; . = no result given.

SMILES	hcDAF-12 act	PolyA inh	DAX1 inh-1	hgDAF12 agonist	DAX1 inh-2	ssDAF12 agonist
Cc1cc(C)n(/N=C/c2c[nH]c3ccccc23)c(=O)c1	6.5*	11	1	-1	2	1
CS(=O)(=O)N1N=C(c2cccs2)CC1c1ccccc1 (stereo not given)	0	16	0	2	-2	-2
CCOc1ccc(/C=N/NC(=O)c2ccoc2C)cc1OC	1	-1	3	9	1	0
COc1cc(C2=NOC(C(=O)NCc3ccco3)C2)cc(OC)c1OC (stereo not given)	-1	0	-2	1	-1	-1
CC(=O)Nc1c(C(=O)O)[nH]c2ccccc12	6.1*	2	0	-1	0	1
Cc1ccccc1C(=O)Oc1ccc2ccc(O)cc2c1	2	18	1	10*	4.7*	-1
CC1=NN(C(N)=S)C(=O)C1N=Nc1cccc([N+](=O)[O-])c1 (stereo not given)	0	15	0	-1	6.8*	0
COc1cc(OC)cc(-c2csc(N3CCC(C(N)=O)CC3)n2)c1	-1	.	.	4	.	-2
O=C(O)CN1C(=O)/C(=C2\SC(=S)N(C(Cc3ccccc3)C(=O)O)C2=O)c2ccccc21 (stereo not given)	6.4*	14	0	1	0	1.2*
COc1ccc(C(=O)NCc2ccc(OCCN(C)C)cc2)cc1OC	5.6*	-5	1	-4	0	-2
Cc1cc(=O)[nH]c(SCC(=O)Nc2cccc3ccccc23)c1C#N	.	7	.	.	0	.
COc1ccc(/C=N/NC(=O)c2cccnc2)c2ccccc12	-1	13	-1	0	0	-1
CSc1ccccc1NC(=O)COC(=O)c1c[nH]c(=O)[nH]c1=O	0	-8	0	2	5.5*	-1
COc1ccc2c3n([n+]([O-])c2c1)CCN=C3c1cc(Cl)c(N)c(Cl)c1	1	.	-1	1	-1	-1
Cc1ccc(NS(=O)(=O)c2ccc(Cl)c(C(=O)Nc3cccc(C(=O)O)c3)c2)cc1	-1	-4	0	2	5.4*	0
CN(CC(=O)Nc1ccc(F)cc1)C(=O)c1ccc2ccccc2n1	6.0*	.	1	1	1	0
O=C(Nc1nc2ccsc2c(=O)s1)c1ccc(Cl)cc1	5	-3	2	9	5.8*	0.9*
O=C(C1CCCN1S(=O)(=O)c1cccc([N+](=O)[O-])c1)N1CCN(c2ccccc2)CC1 (stereo not given)	-5	.	0	-3	.	-1
COc1ccc(C(=O)Nc2cc(-c3ccccc3)nn2-c2ccccc2F)cc1	0	.	0	-1	0	-2
CCCOC(=O)c1ccc(NC(=O)c2ccoc2C)cc1	0	-10	0	8	2	-1
C[C@@H]1CN(c2ccc(N3CCNC[C@@H]3C)cc2C#N)CCN1Cc1ccccc1	0	.	0	2	.	-2
COC[C@H]1CCCN1c1ccc2c(c1)O[C@@H]1CCN(C1)S2(=O)=O	-2	.	-1	-2	.	-1
CC(C)C(NC(=O)C12CC3CC(CC(C3)C1)C2)C(=O)N/N=C/C1=C(N2CCOCC2)C(=C\c2cccc([N+](=O)[O-])c2)/CC1 (stereo not given)	0	3	-1	1	0	-1
Oc1ccc(O)c(Cc2nc3ccccc3s2)c1	1	-27	-2	-2	-1	-1
O=C(COc1ccccc1C(=O)c1cnn(-c2ccccc2)c1)Nc1ccc2ccccc2c1	3	-1	2	11*	1	1.3*
CCCCC1CCC(C(=O)N(C)CC(=O)Nc2cccc(OC)c2)CC1 (stereo not given)	0	.	-1	3	0	-1
